# Measurements reported in PubChem BioAssay (NCI).
# About 79,000 compounds went through this panel and 15% of them were active in at least one assay; those are over-represented in the sample as a whole. Unmarked numbers belong to inactive results. Calls of active or inactive are those of the source. Rule as the data show it: active = growth inhibition above about 70%; inactive = the rest.
# How the values were obtained:
# [1] = NCI Yeast Anticancer Drug Screen. Data for the rad52 strain (AID 147);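 also: 0% = growth of vehicle-treated control cultures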; conditions: S. cerevisiae rad52 mutant growth inhibition, stronger effect = higher value
# Summary of the method: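 Compounds are applied to a genetically defined yeast strain lacking normal DNA damage repair, and inhibition of growth is expressed relative to cultures given vehicle only.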
# [2] = NCI Yeast Anticancer Drug Screen. Data for the wt1 strain (AID 149);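 also: 0% = growth of vehicle-treated wt1 cultures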; conditions: S. cerevisiae wt1 strain (SPY 50644) growth inhibition, stronger effect = higher value
# Summary of the method: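 Compounds are added to wt1 yeast cultures. Growth is then measured. Inhibition is expressed relative to vehicle-treated controls.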
# [3] = NCI Yeast Anticancer Drug Screen. Data for the rad50EPP+ strain (AID 151);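 also: 0% = growth of vehicle-treated control cultures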; conditions: S. cerevisiae rad50 mutant strain, stronger effect = higher value
# Summary of the method: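 Compounds were applied to the rad50EPP+ yeast strain, which bears a defined DNA repair alteration, and growth inhibition was determined relative to vehicle-treated cultures.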
# [4] = NCI Yeast Anticancer Drug Screen. Data for the mgt1 strain (AID 153); conditions: S. cerevisiae mgt1 mutant growth inhibition, stronger effect = higher value
# Summary of the method: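 Strain: mgt1 yeast, one of a set carrying defined DNA damage repair or cell cycle control alterations. Compound-treated growth compared with vehicle.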
# [5] = NCI Yeast Anticancer Drug Screen. Data for the rad50 strain (AID 155);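 also: 0% = growth of vehicle-only cultures of the same strain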; conditions: S. cerevisiae rad50 strain growth inhibition, stronger effect = higher value
# Summary of the method: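 Inhibition values express reduced yeast growth in compound-treated cultures relative to vehicle-treated controls.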
# [6] = NCI Yeast Anticancer Drug Screen. Data for the mec2-1 strain (AID 157); conditions: S. cerevisiae mec2-1 strain, stronger effect = higher value
# Summary of the method: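 Strain: mec2-1 (DNA repair/cell cycle alteration). Compound exposure, then growth measured; inhibition expressed relative to vehicle.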
# [7] = NCI Yeast Anticancer Drug Screen. Data for the rad14 strain (AID 159);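 also: 0% = growth of vehicle-treated control cultures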; conditions: S. cerevisiae rad14 strain growth inhibition, stronger effect = higher value
# Summary of the method: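 A mutant yeast strain defective in DNA damage repair is treated with compound; inhibition of its growth is scored against untreated, vehicle-exposed cultures.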
# [8] = NCI Yeast Anticancer Drug Screen. Data for the sgs1 mgt1 strain (AID 161);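 also: 0% = growth of cultures given vehicle only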; conditions: S. cerevisiae sgs1 mgt1 strain, stronger effect = higher value
# Summary of the method: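 Read-out: growth inhibition vs vehicle controls. Cells: mutant yeast strain deficient in DNA damage repair.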
# [9] = NCI Yeast Anticancer Drug Screen. Data for the CLN2oe strain (AID 163);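 also: 0% = growth of vehicle-only control cultures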; conditions: S. cerevisiae CLN2oe strain, stronger effect = higher value
# Summary of the method: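 Growth of a genetically modified yeast strain is measured after compound exposure and compared with cultures given vehicle alone.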
# [10] = NCI Yeast Anticancer Drug Screen. Data for the cln2 rad14 strain (AID 165);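 also: 0% = growth equal to vehicle treated cultures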; conditions: S. cerevisiae cln2 rad14 strain, stronger effect = higher value
# Summary of the method: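 Compounds are applied to the cln2 rad14 yeast strain, and growth is then compared with that of vehicle-treated cultures to give inhibition.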
# [11] = NCI Yeast Anticancer Drug Screen. Data for the bub3 strain (AID 167); conditions: S. cerevisiae bub3 mutant strain, stronger effect = higher value
# Summary of the method: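 Steps: expose the mutant yeast strain to compound; grow alongside vehicle-treated cultures; measure growth; express inhibition against the vehicle cultures.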
# [12] = NCI Yeast Anticancer Drug Screen. Data for the wt2 strain (AID 169);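 also: 0% = growth of vehicle-treated yeast cultures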; conditions: S. cerevisiae wt2 strain growth inhibition, stronger effect = higher value
# Summary of the method: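 This strain belongs to a panel of yeast strains with defined genetic alterations in DNA damage repair or cell cycle control. Compounds are applied, and growth inhibition is measured against vehicle-treated cultures.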
# [13] = NCI Yeast Anticancer Drug Screen. Data for the mlh1 strain (AID 171);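 also: 0% = growth of vehicle-treated control cultures of the same strain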; conditions: S. cerevisiae mlh1 strain growth inhibition, stronger effect = higher value
# Summary of the method: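 Growth of the mutant yeast strain after compound exposure, expressed as inhibition relative to vehicle-only controls.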
# [14] = NCI Yeast Anticancer Drug Screen. Data for the mlh1 rad18 strain (AID 175); conditions: S. cerevisiae mlh1 rad18 strain growth inhibition, stronger effect = higher value
# Summary of the method: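 Read-out is yeast growth inhibition, calculated against vehicle-only controls. The compound was applied to a strain engineered with DNA damage repair alterations.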
# [15] = NCI Yeast Anticancer Drug Screen. Data for the rad18 strain (AID 177); conditions: S. cerevisiae rad18 mutant growth inhibition, stronger effect = higher value
# Summary of the method: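 Growth of the mutant yeast strain after compound exposure, normalised to vehicle-only cultures.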
# [16] = at 5.0 µM (retest, dose inferred, filed as 0.5)
# [17] = at 50.0 µM (retest, dose inferred, filed as 5.0)
compound,measurement,setting,value
CCCCCCCCCCCC1N=C(N)NC(CCCO)=C1C(=O)OC (stereo not drawn),growth inhibition,[1]; at 1.2 µM,5%
same,growth inhibition,[1]; at 3.7 µM,99% (active)
same,growth inhibition,[1]; at 11.0 µM,99% (active)
same,growth inhibition,[1]; at 33.0 µM,99% (active)
same,growth inhibition,[1]; at 100.0 µM,99% (active)
same,growth inhibition,[2]; at 1.2 µM,15%
same,growth inhibition,[2]; at 3.7 µM,99% (active)
same,growth inhibition,[2]; at 11.0 µM,99% (active)
same,growth inhibition,[2]; at 33.0 µM,99% (active)
same,growth inhibition,[2]; at 100.0 µM,99% (active)
same,growth inhibition,[3]; at 1.2 µM,32%
same,growth inhibition,[3]; at 3.7 µM,81% (active)
same,growth inhibition,[3]; at 11.0 µM,99% (active)
same,growth inhibition,[3]; at 33.0 µM,99% (active)
same,growth inhibition,[3]; at 100.0 µM,98% (active)
same,growth inhibition,[4]; at 1.2 µM,46%
same,growth inhibition,[4]; at 3.7 µM,99% (active)
same,growth inhibition,[4]; at 11.0 µM,100% (active)
same,growth inhibition,[4]; at 33.0 µM,99% (active)
same,growth inhibition,[4]; at 100.0 µM,99% (active)
same,growth inhibition,[5]; at 1.2 µM,28%
same,growth inhibition,[5]; at 3.7 µM,99% (active)
same,growth inhibition,[5]; [16],28%
same,growth inhibition,[5]; at 11.0 µM,99% (active)
same,growth inhibition,[5]; at 33.0 µM,99% (active)
same,growth inhibition,[5]; [17],100% (active)
same,growth inhibition,[5]; at 50.0 µM,89.2% (active)
same,growth inhibition,[5]; at 100.0 µM,99% (active)
same,growth inhibition,[6]; at 1.2 µM,12%
same,growth inhibition,[6]; at 3.7 µM,99% (active)
same,growth inhibition,[6]; [16],7%
same,growth inhibition,[6]; at 11.0 µM,99% (active)
same,growth inhibition,[6]; at 33.0 µM,99% (active)
same,growth inhibition,[6]; [17],99% (active)
same,growth inhibition,[6]; at 50.0 µM,91.8% (active)
same,growth inhibition,[6]; at 100.0 µM,99% (active)
same,growth inhibition,[7]; at 1.2 µM,72% (active)
same,growth inhibition,[7]; at 3.7 µM,99% (active)
same,growth inhibition,[7]; at 11.0 µM,99% (active)
same,growth inhibition,[7]; at 33.0 µM,99% (active)
same,growth inhibition,[7]; at 100.0 µM,99% (active)
same,growth inhibition,[8]; [16],65%
same,growth inhibition,[8]; [17],99% (active)
same,growth inhibition,[8]; at 50.0 µM,88.4% (active)
same,growth inhibition,[9]; at 1.2 µM,16%
same,growth inhibition,[9]; at 3.7 µM,99% (active)
same,growth inhibition,[9]; at 11.0 µM,99% (active)
same,growth inhibition,[9]; at 33.0 µM,99% (active)
same,growth inhibition,[9]; at 100.0 µM,99% (active)
same,growth inhibition,[10]; [16],21%
same,growth inhibition,[10]; [17],100% (active)
same,growth inhibition,[10]; at 50.0 µM,90.8% (active)
same,growth inhibition,[11]; at 1.2 µM,11%
same,growth inhibition,[11]; at 3.7 µM,99% (active)
same,growth inhibition,[11]; [16],6%
same,growth inhibition,[11]; at 11.0 µM,99% (active)
same,growth inhibition,[11]; at 33.0 µM,98% (active)
same,growth inhibition,[11]; [17],99% (active)
same,growth inhibition,[11]; at 50.0 µM,91.5% (active)
same,growth inhibition,[11]; at 100.0 µM,98% (active)
same,growth inhibition,[12]; at 1.2 µM,16%
same,growth inhibition,[12]; at 3.7 µM,99% (active)
same,growth inhibition,[12]; at 11.0 µM,99% (active)
same,growth inhibition,[12]; at 33.0 µM,99% (active)
same,growth inhibition,[12]; at 100.0 µM,99% (active)
same,growth inhibition,[13]; at 1.2 µM,6%
same,growth inhibition,[13]; at 3.7 µM,99% (active)
same,growth inhibition,[13]; at 11.0 µM,99% (active)
same,growth inhibition,[13]; at 33.0 µM,99% (active)
same,growth inhibition,[13]; at 100.0 µM,98% (active)
same,growth inhibition,[14]; [16],53%
same,growth inhibition,[14]; [17],99% (active)
same,growth inhibition,[14]; at 50.0 µM,85.5% (active)
same,growth inhibition,[15]; at 1.2 µM,67%
same,growth inhibition,[15]; at 3.7 µM,99% (active)
same,growth inhibition,[15]; at 11.0 µM,99% (active)
same,growth inhibition,[15]; at 33.0 µM,99% (active)
same,growth inhibition,[15]; at 100.0 µM,98% (active)
